The text below walks through data of PubChem BioAssay AID602290 (National Center for Advancing Translational Sciences (NCATS), 2012).

The source made the active and inactive calls.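 The calls were made as follows: active = fold change shows a rise in VEGF expression relative to GAPDH, above the control level; inconclusive = expression about equal to the control; inactive = no rise in relative expression.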

The assay can be described thus: qHTS Assay for Agonists of the Relaxin Receptor RXFP1: VEGF expression. The following applies: THP1 cells, VEGF mRNA qRT-PCR, 2 h; active compounds read high. An excerpt:
The relaxin hormone is involved in the variety of biological functions in normal tissues and diseases. The role of relaxin is well-established in female reproduction and parturition, mammary gland and endometrial development, maintenance of myometrial quiescence during pregnancy. Relaxin signaling through its G protein-coupled receptor (GPCR) RXFP1 results in ECM remodeling through regulation of collagen deposition, cell invasiveness, proliferation and overall tissue homeostasis. […] Recombinant human relaxin (rhRlx) is currently being tested in clinical trials as a protective agent in congestive heart failure, in treating severe preeclampsia, and as an anti-fibrotic agent in systemic sclerosis.
Upon relaxin binding RXFP1 activation leads to the activation of adenylate cyclase (AC) via Gs. cAMP will activate PKA, which phosphorylates many signaling proteins. Thus, detection of cAMP increase is an easy and reliable indication of relaxin receptor activation. To screen for agonists of the relaxin receptor, a HEK293T cell line stably transfected with RXFP1 was used. RXFP1 activation was assayed by changes in cAMP levels as detected with a time-resolved fluorescence energy transfer (TR-FRET) cAMP detection kit.
After the primary screen and SAR work, a probe and its analogs were tested in this selectivity assay. THP1 cells (human acute monocytic leukemia cell line) were used to analyze the stimulation of VEGF gene expression after treatment with relaxin or compounds. The VEGF stimulation in these cultured […] cells is a well-established property of relaxin.
NIH Chemical Genomics Center [NCGC]
NIH Molecular Libraries Probe Production Centers Network [MLPCN]
Assay Submitter (PI): Alexander Agoulnik
400,000 THP1 cells (0.4 mL at 1x10^6 cells/mL) in test media (RPMI-1640 without phenol red, 0.5% FBS, 1x Pen/Strep, 0.05 mM of 2-mercaptoethanol) were seeded in each well on a 24-well plate. After 24 hours incubation at 37 degrees C, 5% CO2, relaxin or compounds were added for 2 hours. The cells were harvested and RNA was extracted by the Trizol (Invitrogen, Carlsbad, CA) method according to manufacturers' instructions. cDNA was synthesized by using Verso cDNA kit (Thermo Scientific, Waltham, MA) according to manufacturer's protocol. Quantitative real time RT-PCR for VEGF and GAPDH gene expression was done using a Roche LightCycler 480 (Roche Diagnostics, Indianapolis, IN) with the appropriate set of primers and probes spanning different exons. The relative fold change in VEGF mRNA level was calculated by the comparative Ct (2- Ct) method using GAPDH expression for normalization of RNA.
Regarding `CCCCOc1ccccc1C(=O)Nc1ccccc1C(=O)Nc1cccc(S(=O)(=O)C(F)(F)F)c1`, the fold change is 1.57 (active). To `COc1ccccc1C(=O)Nc1ccccc1C(=O)Nc1cccc(S(=O)(=O)C(F)(F)F)c1` belongs 1.41 (active).

With `CCCOc1ccccc1C(=O)Nc1ccccc1C(=O)Nc1cccc(S(=O)(=O)C(F)(F)F)c1`, the fold change is 1.53 (active). On to `CC(C)Oc1ccccc1C(=O)Nc1ccccc1C(=O)Nc1cccc(S(=O)(=O)C(F)(F)F)c1`, for which the fold change was 2.79 (active). In the case of `COc1ccccc1C(=O)Nc1ccccc1C(=O)Nc1cccc(SC(F)(F)F)c1`, the fold change is 1.15 (active). The result for `O=C(Nc1cccc(S(=O)(=O)C(F)(F)F)c1)c1ccccc1NC(=O)c1ccccc1OCC(F)(F)F` reads 1.24 (active); that for `O=C(O)c1cc(-c2ccccc2)nn1CC1CC(c2cccnc2)=NO1` (centres undefined), 1.01 (inactive). With `CCOc1ccccc1C(=O)Nc1ccccc1C(=O)Nc1cccc(S(=O)(=O)C(F)(F)F)c1`, the fold change was 2.33 (active). To `CCOc1ccccc1C(=O)Nc1ccccc1C(=O)Nc1cccc(C(F)(F)F)c1` belongs 1.93 (active).
